# This excerpt belongs to a sample that is enriched for hits.
# Pf Dd2 growth – inhibitors of Plasmodium falciparum Dd2 growth; P. falciparum Dd2 growth, SYBR Green, 72 h; Potency, µM (top dose mostly 28.9 µM), usual class: inhibitors; 120,000 tested, 4.3% active; active means well fitted inhibition curve with a large enough effect; further: nearly all actives have a fitted effect of over 65% in size
#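 Readout: SYBR Green fluorescence, 485 nm excitation, 535 nm emission, after ~16 h lysis at 37C. Before that, Dd2-infected red cells (2.5% hematocrit) grew 72 h with compound, 29 uM top final concentration.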
# A number is an active result; n = inactive; [ ] = another dose, or the depositor's remark.
SMILES,Pf Dd2 growth
Cn1cc(S(=O)(=O)N2CCCCC2)cc1C(=O)NCc1ccc(Cl)cc1,11.2µM
Cc1nn(-c2ccccc2)c(C)c1Cc1nc(C(C)C)no1,n
COc1ccc(CNC(=O)Cc2c(C)c3cc4c(C)coc4c(C)c3oc2=O)cc1,n
CN1CCC(Oc2ccc(C(=O)N3CCOCC3)cn2)CC1,n
COc1ccc(-c2nc3c(c(=O)[nH]2)CCN(C(=O)c2cc(Cl)ccc2OC)C3)cc1,10µM
N#Cc1ccc(C(=O)NC2CCN(c3cc(-c4ccc(Cl)cc4)[nH]n3)CC2)cc1,n
CCOc1ccc(C2c3cc(OCC)c(OCC)cc3CC(=O)N2c2ccc(C(=O)O)cc2)cc1OCC (stereo not given),n
COc1cccc(CN2C(=O)C3(SCC(=O)N3c3ccc(F)cc3)c3ccccc32)c1 (stereo not given),n
O=C(NC1CCCN(c2cc(-c3ccc(F)cc3)[nH]n2)C1)C1CCCC1 (stereo not given),n
CCC1Oc2ccc(NC(=O)c3ccc(Cl)cc3)cc2CN(Cc2ccc3c(c2)OCO3)C1=O (stereo not given),n
CCOC(=O)c1ccccc1NC(=O)Cn1c2ncccc2c(=O)n1-c1ccccc1,n
Oc1ccccc1CNC1(Cc2cc(-c3ccccn3)on2)COC1,n
COc1cc(-c2onc(C)c2C(=O)NCCCc2ccccc2)cc(OC)c1OC,11.2µM
COc1cccc(C(=O)N2CCC(n3c(=O)[nH]c4ccccc43)CC2)c1,n
N#Cc1ccc(OCc2nc3c(n2Cc2ccccc2)C(=O)N(CC2CC2)CCN3)cc1,10µM
COCCn1c(=O)c2c(n1Cc1ccccc1)CN(C(=O)c1cc3ccccc3n1C)CC2,n
COc1ccc(CNC(=O)c2cc(-c3ccc(Br)s3)nc3ccccc23)cc1,n[5.79 µM]
Cc1cc(C(=O)N2CCN(c3cccc(Cl)c3)CC2)c2c(C)nn(-c3ccccc3Cl)c2n1,11µM
COC[C@H]1CCCN1C(=O)CC[C@@H]1CNC(=O)[C@@H]2C[C@H](NC(=O)c3ccccc3)CN12,n
CCc1noc(-c2nc(-c3cccc(F)c3)no2)n1,n
O=C1NC[C@@H](CCC(=O)N2CCN(c3ccccc3)CC2)N2C[C@@H](NCc3ccc(CO)o3)C[C@@H]12,n
CC(C)Cn1nc(C(=O)O)c2c1CCN(C(=O)CC(C)c1ccccc1)C2 (stereo not given),n
Cc1cnc(C(=O)NC2C[C@H]3CC[C@@H](C2)N3C(=O)c2sccc2C)cn1 (stereo not given in full),n
Cc1ccccc1[C@H]1[C@@H](C(=O)N(C)Cc2cccnc2)C[C@@](C)(C(=O)O)N1C,n
COc1ccc(OC)c(CN2CCN(Cc3ccccc3F)C(CCO)C2)c1 (stereo not given),n
SMILES,Pf Dd2 growth
CCOC(=O)N1CCc2c(sc3c2c(=O)n(CCc2ccccc2)c(=O)n3Cc2ccc(C)cc2C)C1,2.51µM
CN1CCN(C(=O)C[C@@H]2CCNC[C@@H]2Cc2cc(-c3ccccc3)on2)CC1,n
COc1ccc(Cn2c(=O)c(-c3noc(C)n3)c3n(c2=O)CCCC3)cc1F,n
Cc1ncccc1C(=O)N1CCC(Oc2cnc3c(ccn3-c3cncnc3)c2)CC1,n
COCCNc1nc2cc(C(=O)N[C@@H]3CC[C@@H](N)C3)ccc2n1C,n
COc1ccc(CNC(=O)c2nc3nc(-c4ccccc4)c(Cl)cc3n2C)cc1OC,n
CCOC(=O)CCNC(=O)N1CCc2c(nc(-c3ccc(F)cc3)[nH]c2=O)C1,n
c1cc(-c2nc(-c3ccc(OC4CNC4)cc3)no2)ccn1,3.98µM
CN1CCN(CC(O)COc2ccc(CN3CC(c4ccccn4)C3)cc2)CC1 (stereo not given),n
Cc1ccc(CNCc2c(C(=O)O)n(Cc3ccc(C)cc3)c3cc(C)ccc23)cc1,n
Cc1cc2nc3n(c(=O)c2n1CC(=O)Nc1ccc(Br)cc1F)CCCCC3,n
O=C(c1ccc2ncccc2c1)N1CCC(N2CC3CC(C2)[C@H]2CCCC(=O)N2C3)CC1 (stereo not given in full),n
CC(C)(C)OC(=O)N1CCC(c2c(C(=O)N3CCN(Cc4ccccc4)CC3)cnn2-c2cccc(Cl)c2)CC1,3.2µM
CCOc1ccc(C2c3c(-c4cc(C)ccc4O)n[nH]c3C(=O)N2Cc2cccnc2)cc1OCC (stereo not given),11.2µM
COc1ccc(CC(=O)NC(C)C(=O)N2CCN(c3ccccn3)CC2)cc1 (stereo not given),n
O=C(c1ccc(Cl)cc1)N1CC2(CCCN2Cc2ccc(C(F)(F)F)cc2)Cc2ccccc21 (stereo not given),10µM
O=C(c1ccc(Oc2ccccc2)cc1)N1CCNc2cnc(Nc3cccc(C(F)(F)F)c3)nc2C1,n
O=C(CSCc1ccc(F)cc1)N1CCc2c([nH]c3ccccc23)C1c1ccc(Cl)cc1 (stereo not given),n
CC(=O)Nc1cccc(C(=O)N2CC[C@@H](c3sccc3C)[C@H](O)C2)c1,n
CC(=O)N1CCC(C(=O)NCCc2ncc(C)n2C2CCC2)CC1,n
Cc1ccn2c(C(=O)N3CCC4(CC3)Nc3ccccc3NC4=O)nnc2n1,n
CCn1ncc(N2CCCC(CC(=O)NCc3ccc(F)cc3)C2)cc1=O (stereo not given),n
CCN(C(=O)Cn1cc(C(=O)c2ccc(F)cc2)c(=O)c2ccc(C)nc21)c1cccc(C)c1,8.9µM
Cn1nc(C2CCN(c3cncc(C(N)=O)n3)CC2)n(-c2ccccc2)c1=O,n
O=c1ncn(CC2CC2)c2ccc(N3CCC(c4ccccc4)CC3)nc12,n
SMILES,Pf Dd2 growth
CCc1noc([C@@H]2CC(F)(F)CN2C(=O)c2nccn2C)n1,n
O=C1NCCCN1C1CCN(Cc2ccccc2OC(F)(F)F)CC1,n
CN(Cc1nc2ccc(F)cc2[nH]1)C(=O)CCc1cc2n(n1)CCCNC2,n
COCCCn1c(C)cnc1C1CCN(C(=O)Nc2ccc3c(c2)OCCO3)C1 (stereo not given),n
O=C(NCC1CN(C(=O)Cc2cccc(Cl)c2)CC12CN(c1ccccc1)C2)C1CC1 (stereo not given),8.91µM
Cc1ccc(NC(=O)Cn2cnc3c(oc4ccccc43)c2=O)cc1,n[0.594 µM]
Cc1ccccc1OCC(=O)N1C[C@@H](CN2CCCCC2)[C@@H](CO)C1,n
CC(C)(C)C(=O)N1CC[C@@H]2[C@H]1C(=O)N(c1ccc(F)c(Cl)c1)C(=O)N2Cc1ccccc1,n
Cc1cccc(Cn2c(SCc3ccc(C(=O)NC4CCCC4)cc3)nc3cccnc32)c1,n
O=C(COc1ccccc1)NCC(c1ccc(Cl)cc1)N1CCOCC1 (stereo not given),n
CC(C)CC(=O)N1CCOc2ccc(CN3CCc4ccccc4C3)cc2C1,n
O=C(Nc1ccc(C(F)(F)F)cc1)C(Cc1ccccc1)n1cccc1 (stereo not given),14.1µM
COc1ccc2[nH]c3c(c2c1)CCN(C(=O)c1cccc(Cl)c1)C3c1ccc(F)cc1 (stereo not given),n
CCOc1ccccc1NC(=O)c1c(NC(=O)c2ccccc2C)sc2c1CCC(C)C2 (stereo not given),n
O=C(c1ccc(C(F)(F)F)cc1)N1CCCC2(CN[S+](=O)([O-])c3ccccc3N2)C1 (stereo not given),n
CC(C)(C(=O)N1C[C@H](C2CC2)[C@@H](N)C1)c1ccccc1,6.31µM
CC(CNC(=O)c1ccc(CSc2nc3ccncc3n2Cc2ccc(F)cc2)cc1)c1ccccc1 (stereo not given),4.47µM
Cc1nc(C)c(C(=O)N2CC3CC(C2)[C@H]2CCCC(=O)N2C3)s1 (stereo not given in full),n
COc1cc(Cl)ccc1C(=O)NC1CCc2nn(CC3CC3)c(=O)n2CC1 (stereo not given),n
COc1ccc(NC(=O)c2ccc3c(c2)OCCN(C2CCC2)C3)cn1,11µM
Cc1cn2nnc(C(=O)NCC3CC3)c2c(=O)[nH]1,n
COc1ccc(-c2noc([C@@H]3CCCN3C3CCCCC3)n2)cn1,n
O=C1CCN(C(=O)NCCc2ccccc2)CCCC(c2nc(-c3cccnc3)no2)CCN1 (stereo not given),n
COc1ccccc1C(=O)N1C[C@H](c2nc(-c3ccncc3)no2)[C@@H](C)C1,n
COc1ccccc1NC(=O)Cn1c(C)ccc(NC(=O)Nc2ccc(C)cc2)c1=O,n
